MCL1 BIM primary: disrupts human MCL1 binding to BIM-BH3 peptide. GST-MCL1 / FITC-Bim-BH3 fluorescence polarization. inhibition, % at 10.9 µM. 0.68% of 320,000 active;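 active = inhibition above the mean inhibition of all tested compounds plus 3 SD, set per campaign, cut at about 40% in these data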;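 note: 0% = DMSO wells and 100% = unlabeled Bim-BH3 peptide control; higher means more loss of mP so more displacement of Bim peptide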
Bcl-xL primary: blocks human Bcl-xL binding to Bim BH3 peptide | Q07817 | GST-Bcl-xL / FITC-Bim BH3 peptide fluorescence polarization | inhibition, % at 10.9 µM | 0.7% of 320,000 active;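 active = inhibition above the mean of all tested compounds plus 3 SD, cutoff set per campaign, cut at about 30% in these data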;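 note: 0% = DMSO wells and 100% = unlabeled Bim-BH3 peptide competitor; inhibitors lower millipolarization by displacing the labeled peptide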
MEX-5 binding: C. elegans MEX-5 TCR-2 RNA binding activity. Q9XUB2. 0.38% of 300,000 active. MEX-5/FITC-TCR2 RNA binding, fluorescence polarization; active compounds read low. activity score (negative = inhibition of binding), % at 10 µM;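 active = inhibition past about -25% in most replicates, and total fluorescence under double the plate's negative control median, limit read from the data; inconclusive = replicates evenly split on the limit, or fluorescence at least double controls; inactive = too little inhibition in most replicates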;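 note: 0% = DMSO and -100% = 5 µM competing unlabeled TCR2 RNA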
Target sequence (Q9XUB2 whole entry, looked up): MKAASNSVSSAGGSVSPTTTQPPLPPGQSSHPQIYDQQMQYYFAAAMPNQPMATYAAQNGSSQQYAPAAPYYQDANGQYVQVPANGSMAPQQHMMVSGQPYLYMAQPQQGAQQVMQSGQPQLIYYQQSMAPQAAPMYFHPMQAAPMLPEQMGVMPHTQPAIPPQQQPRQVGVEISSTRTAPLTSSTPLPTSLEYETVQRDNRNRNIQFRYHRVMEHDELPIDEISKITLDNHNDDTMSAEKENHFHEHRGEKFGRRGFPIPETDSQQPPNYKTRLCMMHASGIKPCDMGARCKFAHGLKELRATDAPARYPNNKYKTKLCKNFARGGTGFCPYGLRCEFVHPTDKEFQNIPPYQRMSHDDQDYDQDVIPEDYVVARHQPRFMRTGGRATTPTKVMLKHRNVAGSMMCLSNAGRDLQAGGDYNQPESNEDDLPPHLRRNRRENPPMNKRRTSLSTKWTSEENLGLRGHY
GLD-1 TGE inh: GLD-1-TGE RNA interaction inhibition (C. elegans). Q17339. purified GLD-1 + fluorescein TGE RNA, fluorescence polarization. inhibition, % at 5.96 µM. 0.44% of 320,000 active. AID 2280;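 active = percent inhibition above a per-plate cutoff, the plate mean of test compounds plus 3 SD, cut at about 30% in these data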;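 note: 0% = DMSO wells with GLD-1 and probe and 100% = wells lacking GLD-1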
CR mimetic SO: lowers age-related superoxide in aged yeast cells | S. cerevisiae aged cells, superoxide DHE fluorescence; active compounds read low | 0.18% of 330,000 active | superoxide response (% of plate mean), % at 10 µM | AID 2690;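 active = superoxide response under a set limit, about three screen SD below normal, cut at about 65% in these data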;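 note: yeast aged for seven days with compound at 30 °C before DHE staining; 100% = average MFI of all compound-treated wells on the plate with controls excluded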
LANA-H2B inh: blocks KSHV LANA binding to histone H2A/H2B. cell-free LANA-H2A/H2B peptide, fluorescence polarization. inhibition, % (concentration not given with the values). 0.6% of 320,000 active. Q9QR71; in the data active = inhibition mostly above about 10%, no sharp cut-off; inactive = mostly below about 6.7%
Bcl-xL conf: counter-screen for MCL1 inhibitors: confirmation of human Bcl-xL inhibitors. shares compounds with MCL1 BIM primary. GST-Bcl-xL / FITC-Bim BH3 peptide FP binding. inhibition, % at 10.9 µM. 54% of 1,700 active. AID 2166;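 active = inhibition above a cutoff equal to the mean inhibition of all tested compounds plus 3 SD, cut at about 30% in these data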;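 note: 0% = DMSO wells and 100% = unlabeled Bim BH3 control peptide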
MCL1 inh confirm: confirmation of human MCL1 and BIM-BH3 interaction inhibitors. shares compounds with MCL1 BIM primary. GST-MCL1 / FITC-Bim-BH3 fluorescence polarization. inhibition, % at 10.9 µM. 61% of 1,700 active. AID 2168;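 active = inhibition above the average of all tested compounds plus 3 SD, cut at about 40% in these data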;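 note: 0% = DMSO wells and 100% = unlabeled Bim-BH3 control peptide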
Numbers without * were called inactive; u = inconclusive; x = no result shown; + = active, no number. The list is not random: actives were taken first. Their share in the collection is about 1.9%.

SMILES	MCL1 BIM primary	Bcl-xL primary	MEX-5 binding	GLD-1 TGE inh	CR mimetic SO	LANA-H2B inh	Bcl-xL conf	MCL1 inh confirm
COC(=O)c1c(Cl)c2n3ccccc3c(C)c(-c3ccccc3)c-2c1C(=O)OC	+	172*	-41*	179*	112	x	37*	35
N=C1CCC(=N)c2c1c(O)c1ccccc1c2O	150*	125*	-20	107*	171	-1	119*	144*
CCN1C=C(Cc2ccccc2C)C2=C(C1)C(c1ccccc1C)C(C#N)=C(N)O2 (stereo unspecified)	12	11	5	25	84	2	x	x
COc1ccccc1N(CC(=O)NC1CCCC1)C(=O)c1csnn1	69*	3	1	-3	88	2	7	3
COc1ccccc1NC(=S)NNC(=O)c1cc(C)nn1C	6	8	-16	-1	93	-1	x	x
COc1ccc(CNC(=S)Nc2ccccc2)cc1	15	4	-1	10	88	3	x	x
COc1cccc(N2C(=O)C3NN=C(C(=O)CN4C(=O)c5ccccc5C4=O)C3C2=O)c1 (stereo unspecified)	-1	4	-1	-1	102	0	x	x
Cc1ccc2c(c1)c1c(c(=O)n(-c3ccccc3C)c(=O)n1CC(=O)NCC1CCCO1)n2C (stereo unspecified)	-10	1	-1	-2	78	-2	x	x
COCCCNC(=O)/C(C#N)=C/c1c(N2CCN(c3ccccc3)CC2)nc2c(C)cccn2c1=O	99*	91*	-5	23	97	-3	37*	41*
COc1ccc(S(=O)(=O)N(C)C[C@H]2Oc3c(cccc3N(C)C)C(=O)N([C@H](C)CO)C[C@@H]2C)cc1	x	x	x	8	109	10	x	x
N=C1CCCN1c1ccccc1O	-1	1	-2	3	80	3	x	x
N#CCCN(C(=S)NC(=O)C1CCCCC1)c1ccccc1F	x	x	x	1	88	0	x	x
CCCCCCCCOc1ccc(C2OC34CCCCC3C(C#N)(C#N)C2(C#N)C(=N)O4)cc1 (stereo unspecified)	180*	157*	-87*	107*	86	4	107*	124*
Cc1oc(C(N)=O)nc1-c1ccccc1	48*	9	1	2	102	4	6	11
CCOc1cc(Cl)c(S(=O)(=O)NCCCN2CCOCC2)cc1Cl	-1	1	1	7	112	1	x	x
COc1ccc2[nH]c3c(c2c1)CCNC3C1CC=C(C)CC1 (stereo unspecified)	0	3	-2	-2	97	-10	x	x
CSc1nc(NCCOCCO)c2sc3nc(-c4ccco4)c4c(c3c2n1)CCC4	69*	23	1	-9	116	1	23	67*
Cc1nn(-c2ccccc2)c(Cl)c1/C=N/O	119*	6	-3	0	90	6	4	9
Cc1ccc(S(=O)(=O)c2nc(C)oc2NCc2ccccc2)cc1	40*	10	1	11	104	-3	10	57*
COc1ccc(NC(=O)c2ccco2)cn1	75*	70*	-13	60*	97	11	64*	86*
Cc1ccc(C(=O)N/C(=C\c2ccc(-c3ccccc3[N+](=O)[O-])o2)C(=O)NCCCN(C)C)cc1	80*	76*	-27*	51*	93	7	19	9
Cc1cc(C(=O)Nc2ccc3c(c2)CCC3)ccc1[N+](=O)[O-]	1	0	2	14	106	6	x	x
CCOc1ccc(NC(=O)CCN2C(=O)CSc3ccccc32)cc1	-16	-13	x	3	102	-361	x	x
COc1ccc2[nH]c3c(c2c1)CCNC3c1ccc([N+](=O)[O-])o1 (stereo unspecified)	96*	87*	-50*	37*	86	21*	79*	101*
Cc1ccc(NC(=O)Cn2c(=S)[nH]c3ccccc32)cc1	-24	-34	2	2	102	3	x	x
SMILES	MCL1 BIM primary	Bcl-xL primary	MEX-5 binding	GLD-1 TGE inh	CR mimetic SO	LANA-H2B inh	Bcl-xL conf	MCL1 inh confirm
CCOC(=O)C1(Cc2cccc(Cl)c2)CCCN(C(=O)c2c(CC)noc2C)C1 (stereo unspecified)	42*	6	1	4	90	-4	4	1
O=C1c2cc(CO)cc(O)c2C(=O)c2c(O[C@@H]3OC(CO)[C@@H](O)[C@@H](O)[C@@H]3O)cccc21 (stereo partly specified)	14	11	-5	10	168	-4	x	x
COc1ccccc1NS(=O)(=O)c1cccc(C(=O)NN=C2CCCC2)c1	5	3	-3	-2	93	8	x	x
Cc1cc(/C=C\c2ccc3cc(N(C)C)ccc3[n+]2C)c(C)n1-c1ccccc1	132*	54*	x	139*	159	-6	41*	101*
Nc1nc(SCC(=O)O)[nH]c(=O)c1NC(=O)c1ccco1	55*	41*	-3	28	103	1	3	3
Cc1ccc(C(=O)Nc2nnc(CC(=O)N/N=C/c3ccc(O)c(O)c3)s2)cc1	76*	28	-1	11	106	-4	51*	80*
O=Cc1cccc(OC(=O)/C=C/c2ccco2)c1	50*	14	0	-10	100	10	10	52*
O=c1cc2oc3cc(O)c(O)cc3c(-c3ccccc3[N+](=O)[O-])c-2cc1O	87*	31*	-11	8	100	-1	62*	104*
CN(C)c1ccc(NC2=C(Cl)C(=O)c3ccccc3C2=O)cc1	41*	28	-3	4	153	5	32*	37
COc1cc(-c2nnc(SCC(=O)OC3CCCCC3)o2)cc(OC)c1OC	-16	-9	-1	-5	112	-6	x	x
CC(=O)NN1C(=O)/C(=C2/Sc3ccccc3N2C)SC1=S	3	5	-13	-10	110	-3	x	x
COC(=O)c1ccc2ccn(CC(=O)NC3CCCCC3)c2c1	49*	28	-1	24	112	3	3	-4
CCc1cc(=O)oc2cc(C)c(CN3CCCC3)c(O)c12	72*	33*	-1	14	102	2	52*	88*
Nc1ccc(-c2c3ccc(=O)cc-3oc3cc(O)ccc23)c(C(=O)O)c1	78*	86*	x	16	180	65*	77*	76*
O=[N+]([O-])c1c(Nc2ccc(O)cc2)cc(Cl)c2nonc12	20	16	-8	-2	121	-4	x	x

Screening results deposited in PubChem BioAssay by several laboratories.
